Unmarked numbers belong to inactive results. Active and inactive are the calls of the source.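 How the source made its calls: active means mean inhibition above 46.68%, the untreated control wells mean plus 3 SD; inactive means the rest.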
The compounds below were run against Nuclear receptor coactivator 1 (Homo sapiens) (UniProt Q15788) (assay: NCOA1 GAL4-fusion reporter inhibition – cell-based, luminescence, quadruplicate, confirmation (AID 588820;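 further: 0% = DMSO wells and 100% = gossypol 36 µM treated wells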)). Conditions: HEK293 GAL4-SRC1 luciferase reporter, at 3.6 µM, active compounds read high.
Nuclear receptor coactivator 1 (Homo sapiens), sequence (Q15788 whole entry, looked up, the tested form may be a part): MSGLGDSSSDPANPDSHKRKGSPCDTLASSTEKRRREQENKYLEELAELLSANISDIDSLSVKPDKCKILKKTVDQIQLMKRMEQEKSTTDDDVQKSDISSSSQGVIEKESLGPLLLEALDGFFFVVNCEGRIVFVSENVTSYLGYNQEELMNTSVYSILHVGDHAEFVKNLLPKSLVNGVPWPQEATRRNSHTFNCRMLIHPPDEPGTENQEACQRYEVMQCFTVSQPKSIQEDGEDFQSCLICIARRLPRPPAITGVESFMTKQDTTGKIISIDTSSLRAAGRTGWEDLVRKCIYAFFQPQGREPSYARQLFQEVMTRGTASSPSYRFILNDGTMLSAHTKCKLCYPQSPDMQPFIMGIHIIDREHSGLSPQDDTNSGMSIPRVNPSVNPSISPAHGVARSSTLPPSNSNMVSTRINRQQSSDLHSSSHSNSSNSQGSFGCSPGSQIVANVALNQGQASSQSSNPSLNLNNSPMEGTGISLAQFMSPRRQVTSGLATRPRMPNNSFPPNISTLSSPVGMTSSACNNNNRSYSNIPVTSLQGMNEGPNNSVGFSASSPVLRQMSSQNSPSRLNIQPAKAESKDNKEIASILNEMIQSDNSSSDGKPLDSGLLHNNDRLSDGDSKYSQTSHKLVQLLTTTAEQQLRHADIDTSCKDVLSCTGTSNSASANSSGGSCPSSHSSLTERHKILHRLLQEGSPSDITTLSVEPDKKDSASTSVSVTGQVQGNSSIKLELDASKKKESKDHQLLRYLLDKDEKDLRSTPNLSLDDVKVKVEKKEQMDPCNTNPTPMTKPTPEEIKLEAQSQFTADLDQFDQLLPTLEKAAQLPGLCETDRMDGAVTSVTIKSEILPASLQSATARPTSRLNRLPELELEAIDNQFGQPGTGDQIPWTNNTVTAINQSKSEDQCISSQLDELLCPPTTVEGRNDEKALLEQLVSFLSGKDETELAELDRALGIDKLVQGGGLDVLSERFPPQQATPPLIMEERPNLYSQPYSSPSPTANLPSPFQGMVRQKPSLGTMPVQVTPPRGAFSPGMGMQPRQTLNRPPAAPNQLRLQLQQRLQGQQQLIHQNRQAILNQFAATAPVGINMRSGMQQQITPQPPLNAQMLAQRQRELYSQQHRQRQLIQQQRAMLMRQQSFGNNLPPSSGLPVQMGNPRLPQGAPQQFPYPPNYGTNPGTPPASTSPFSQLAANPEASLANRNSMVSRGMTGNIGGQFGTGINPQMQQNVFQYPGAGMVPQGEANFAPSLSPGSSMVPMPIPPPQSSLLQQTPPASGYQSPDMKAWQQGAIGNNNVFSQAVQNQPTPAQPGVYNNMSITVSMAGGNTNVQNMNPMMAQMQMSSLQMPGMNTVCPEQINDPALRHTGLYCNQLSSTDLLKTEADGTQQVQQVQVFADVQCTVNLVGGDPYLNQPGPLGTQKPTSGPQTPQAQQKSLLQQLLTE

Compound | inhibition
CCN(CC(=O)Nc1c(F)cccc1F)C(=O)/C=C/c1ccc(S(=O)(=O)N2CCCCCC2)cc1 | -10.1%
COc1ccc(NC(=O)COc2ccccc2Cc2ccccc2)cc1S(N)(=O)=O | 38.1%
O=C(c1cc(COc2c(F)cccc2F)on1)N1CCC(c2ccncc2)CC1 | -8.98%
COc1ccc(OC)c(S(=O)(=O)NCC(c2ccc3c(c2)OCO3)N2CCOCC2)c1 (stereo not given) | -16.7%
COc1ccc(-n2c(NNC(C)=O)nc3sc4c(c3c2=O)CCCC4)cc1 | 23.4%
O=[N+]([O-])c1ccc(CSc2ccc(S(=O)(=O)N3CCOCC3)cn2)cc1 | -7.09%
Cc1nn(CC(=O)N2CCN(c3cccc(C(F)(F)F)c3)CC2)c(=O)c2cccn12 | 23.4%
COc1ccccc1NC(=O)c1cc(S(=O)(=O)NC2CCCC2)ccc1F | 3.42%
CN1CCc2c(OCc3ccc(F)cc3)cccc2C1=O | -8.74%
COc1ccc(Cl)cc1NC(=O)CN(C)C(=O)c1ccc(COc2ccccc2)cc1 | -31.4%
COc1ccc(-n2c(SC(C)C(=O)Nc3ncc(Cl)cc3Cl)nc3ccccc32)cc1 (stereo not given) | 35.4%
O=C(NC1CCCC1)C(c1ccccc1)N(Cc1ccco1)C(=O)Cc1cccs1 (stereo not given) | 17.7%
CSc1nc2[nH]ncc2c(=O)[nH]1 | -1.61%
CCN1/C(=C2\C(=O)N(C)C(=S)N2c2ccccc2)C=Cc2ccccc21 | -4.3%
CC(C)Cn1c(N)c(C(=O)COC(=O)CC23CC4CC(CC(C4)C2)C3)c(=O)n(C)c1=O | 6.72%
Cc1cccc(C(C)C)c1-n1nnnc1-c1ccccc1 | -4.66%
O=C(N/N=C/c1coc2ccc(Cl)cc2c1=O)c1ccc(O)cc1 | 18.6%
COC(=O)C1CCCCN1C(=O)c1cc(COc2cccc3cnccc23)on1 (stereo not given) | 30.8%
COc1ccccc1CNC(=O)C1CCCN(S(=O)(=O)c2cccc3nsnc23)C1 (stereo not given) | -23.4%
CCNc1nc2c(c(=O)n(C)c(=O)n2C)n1Cc1ccc(Cl)cc1 | -0.87%

Compound | inhibition
Cc1ccc(NC(=O)CN(C(=O)N2CCN(C)CC2)S(=O)(=O)c2ccc(C)cc2)cc1 | -4.36%
Cc1ccc(S(=O)(=O)N2CCN(C(=O)c3ccc(S(=O)(=O)N4CCCC4)cc3)CC2)cc1 | 1.07%
COc1ccc2cc3c(N)nn(C(=O)c4cccc([N+](=O)[O-])c4)c3nc2c1 | 51.3% (active)
CN(CC(=O)NNC(=O)Cc1ccccc1F)S(=O)(=O)c1ccc(Cl)cc1 | -12.3%
COc1ccc(C(=O)Nc2ccc(N3CCCCCC3)cc2)cc1S(=O)(=O)N1CCOCC1 | -2.46%
O=C1/C(=N\S(=O)(=O)c2cccs2)C([n+]2ccccc2)=C([O-])c2ccccc21 | -4.31%
Cc1ccc(OCC(=O)Oc2c(C)cccc2C)cc1C | -3.92%
Nc1c(C(=O)c2ccccc2)sc2nsc(SCCN3CCCC3)c12 | -0.71%
CCSc1nnc(NC(=O)C(C)(C(F)(F)F)C(F)(F)F)s1 | -15.3%
CCC(Cc1ccccc1)NC(=O)CCNS(=O)(=O)c1cc(Br)cnc1N (stereo not given) | 0.75%
CCOc1ccc(NC(=S)N2CCC(NC(=O)c3ccco3)CC2)cc1 | -7.01%
COc1ccc(C(=O)n2cc(C(=O)c3cc(C)ccc3O)cn2)cc1OC | -3.44%
CN(C)/C=C/C(=O)c1ccn(S(=O)(=O)c2ccccc2)c1 | -2.09%
Cc1ccc2oc(C(=O)NC3CCS(=O)(=O)C3)cc(=O)c2c1 (stereo not given) | -6.08%
CC(=O)c1c(C)n(-c2ccc(C)cc2)c2ccc(O)cc12 | 35%
CCc1ccc(NC(=O)c2ccc(F)c(S(=O)(=O)N(CC)c3ccccc3)c2)cc1 | 3.58%
CCOC(=O)N1CCN(C2=Nc3cccc4cccc2c34)CC1 | -13.8%
COc1ccc(-n2cc(-c3ccccc3)c3c(N4CCOCC4)ncnc32)cc1 | -50.7%
CCN(C(=O)C(C)OC(=O)CCCNC(=O)c1ccc(Cl)cc1)c1ccccc1 (stereo not given) | -2.16%
COc1cc(C=C2CCCC(=Cc3ccc(OCC4CO4)c(OC)c3)C2=O)ccc1OCC1CO1 (stereo not given) | -119%

Reference: PubChem BioAssay
